DT40 TDP1 CPT: qHTS for Inhibitors of human tyrosyl-DNA phosphodiesterase 1 (TDP1): qHTS in cells in presence of CPT | chicken DT40 Tdp1-/-;hTDP1 cells + 20 nM CPT, ATP luminescence, 48 h | Potency, µM (titrated, usually from 46.2 µM), for the others: top-dose activity change, negative = growth inhibition, most hits filed as inhibitors | 12% of 420,000 active | AID 686979, 2013; also: potency is read from the fitted curve at half-maximal effect; nearly all actives have a fitted effect of over 55% in size
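Chicken DT40 Tdp1-/- cells stably complemented with human TDP1 were seeded at 400 cells/well in medium containing 20 nM camptothecin, exposed to pin-transferred compounds, and grown at 37 °C for at least 48 hr. Viability was read as ATP luminescence.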
IL-1B inflam inh: qHTS for Inhibitors of Inflammasome Signaling: IL-1-beta AlphaLISA Primary Screen; activity change, % at 57.5 µM; AID 743279, 2014; THP-1 LPS/ATP IL-1B secretion, AlphaLISA, 16 h; hits give low values; 4.7% of 360,000 active; in the data active = activity change below about -50%; inconclusive = mostly about -30% to -49%
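Secreted IL-1B measured by AlphaLISA bead assay after 16 h compound exposure of THP-1 cells; compounds (final up to 57.5 uM) added 1 h before LPS (250 ng/mL) and ATP (1.25 mM) stimulation; lower signal means less secretion.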
ELG1 repair inh: qHTS screen for small molecules that inhibit ELG1-dependent DNA repair in human embryonic kidney (HEK293T) cells expressing luciferase-tagged ELG1 | Potency, µM (top dose mostly 46.1 µM), for the others: top-dose activity change, negative = inhibition, usual class: inhibitors | 2.3% of 330,000 active | AID 504467, 2011 | HEK293T ELG1-luciferase reporter, luminescence, 16 h; DNA damage induced by 5-fluorouridine; also: potency is read from the fitted curve at half-maximal effect; nearly all actives have a fitted effect of over 55% in size
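Quantitative HTS, concentration-response format. 2,000 cells/well co-treated with 5-fluorouridine and compound, 16 hr in 5% CO2 at 37 °C; ONE-Glo luminescence read after 30 min.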
DT40 TDP1 no CPT: qHTS for Inhibitors of human tyrosyl-DNA phosphodiesterase 1 (TDP1): qHTS in cells in absence of CPT | 15% of 420,000 active | Potency, µM (titrated, usually from 46.2 µM), inactives show top-dose activity change, negative = growth inhibition, hits mostly inhibitors | DT40 Tdp1-/- hTDP1 cells, no CPT, ATP luminescence, 48 h; also: potency is read from the fitted curve at half-maximal effect; nearly all actives have a fitted effect of over 55% in size
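Growth kinetics read by CellTiter-Glo luminescence after ≥48 hr at 37 °C. Cells: DT40 Tdp1-/- stably carrying human TDP1, 400 per well, compound exposure in the absence of CPT (DMSO vehicle).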
HT1080 IDH1KD tx: qHTS for induction of synthetic lethality in tumor cells producing 2HG: qHTS for the HT-1080-IDH1KD cell line; AID 686971, 2013; 2% of 360,000 active; Potency, µM (series often up to 46.1 µM), for the others: at the top dose activity, negative = toxicity, actives largely listed as cytotoxic; HT-1080 IDH1 knockdown viability, ATP luminescence, 48 h;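 also: potency is read from the fitted curve at half-maximal effect; 0% = DMSO wells and -100% = cell-free medium wells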
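Cytotoxicity counter-line: IDH1KD HT-1080, 48 h, CellTiter-Glo. Curves classed by r2, magnitude and activity.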
HT1080NT lethal: qHTS for induction of synthetic lethality in tumor cells producing 2HG: qHTS for the HT-1080-NT fibrosarcoma cell line. HT-1080-NT fibrosarcoma viability, CellTiter-Glo ATP luminescence, 48 h. AID 686970, 2013. 1.6% of 360,000 active. Potency, µM (highest dose often 46.1 µM), without a hit: top-dose activity, negative = less viability, hits mostly cytotoxic;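 also: NT is the 2HG producing partner of a matched IDH1 knockdown line; potency is read from the fitted curve at half-maximal effect; 0% = DMSO-treated cells and -100% = media-only wells without cells; nearly all actives have a fitted effect of over 55% in size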
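750 cells/well, RPMI + 5% FBS; 2 h settle, compound pin-transfer, 48 h at 37 degrees C. CellTiter-Glo 10 min RT, luminescence. Normalized to DMSO and media-only wells.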
Starred values were filed as active, the others as inactive; [ ] = remark or other dose. An excerpt weighted towards active compounds, which were near 19% of everything screened. Unless noted, calls follow the shape of the dose curve; as a rule, active = well fitted curve in the direction sought with a large enough effect; inconclusive = small, poorly fitted or top-dose-only effect, or another doubt; inactive = no such curve, though single readings can be large; an effect the other way counts as inactive or inconclusive. Unless noted, % is scaled to controls: 0 for no effect and ±100 for the full control effect.

COc1cc(CC(C)N)c(OC)cc1Br (configuration not stated) was read as DT40 TDP1 CPT inconclusive and DT40 TDP1 no CPT 28µM*.
For O=C1NC(=O)N(Cc2ccc(F)cc2)C(=O)/C1=C/c1cccs1 the results were DT40 TDP1 CPT 12µM*, IL-1B inflam inh -101*, ELG1 repair inh inconclusive, DT40 TDP1 no CPT 8.2µM*, HT1080 IDH1KD tx inconclusive and HT1080NT lethal inconclusive.
`Cc1ccc(C2C(=O)NC(=O)NC2=O)cc1` gave DT40 TDP1 CPT -1%, IL-1B inflam inh 0, DT40 TDP1 no CPT -24%, HT1080 IDH1KD tx 17% and HT1080NT lethal 29%.
CC(=O)N1N=C2C3CCN(CC3)C2C1c1cccc2ccccc12 (configuration not stated) was read as DT40 TDP1 CPT -1%, IL-1B inflam inh -13, ELG1 repair inh 8%, DT40 TDP1 no CPT -8%, HT1080 IDH1KD tx -2% and HT1080NT lethal 0%.
Screening Cc1ccc(CCNC(=O)Cn2nc(C)c3c(C)n(-c4ccc(C)cc4)nc3c2=O)cc1 returned DT40 TDP1 CPT 23µM* and DT40 TDP1 no CPT inconclusive.
For CSCCC(NC(=O)CCC(=O)OC1CC[C@H]2[C@@H]3CC[C@H]4CC(=O)CC[C@]4(C)[C@H]3CC[C@]12C)C(=O)O (some centres not stated) the results were DT40 TDP1 CPT -2%, IL-1B inflam inh -8, ELG1 repair inh 16%, DT40 TDP1 no CPT -16%, HT1080 IDH1KD tx 10% and HT1080NT lethal 1%.
For CCCCCCCCCCCCCCCC(=O)O[C@@H]1[C@@H](O)[C@@H](O)[C@@H]([C@H](NC(=O)[C@@H]2C[C@@H](CCC)CN2C)[C@H](C)Cl)O[C@@H]1SC the results were DT40 TDP1 CPT 24µM* and DT40 TDP1 no CPT inconclusive.
For O=C(CCCc1ccc(N(CCCl)CCCl)cc1)NCc1ccccc1 the results were DT40 TDP1 CPT 0.73µM*, IL-1B inflam inh 47, DT40 TDP1 no CPT 0.73µM*, HT1080 IDH1KD tx 23µM* and HT1080NT lethal inconclusive.
Screening NC(=O)C(c1ccccc1)(c1ccccc1)[C@@H]1CCN(CCc2ccc3c(c2)CCO3)C1 returned DT40 TDP1 CPT inconclusive and DT40 TDP1 no CPT 19µM*.
Fc1ccc(-c2nc3c(-c4ccc(F)cc4)cnn3cc2CCN2CCOCC2)cc1 was read as DT40 TDP1 CPT -18%, IL-1B inflam inh -23, ELG1 repair inh inconclusive, DT40 TDP1 no CPT inconclusive, HT1080 IDH1KD tx -28% and HT1080NT lethal -22%.
For Cn1cnc(CCN)c1 the results were DT40 TDP1 CPT 6%, IL-1B inflam inh 2, DT40 TDP1 no CPT -15%, HT1080 IDH1KD tx 2% and HT1080NT lethal 14%.
Screening COC(=O)C1=C(c2ccc(OC)c(OC)c2)C[C@@H]2CC[C@H]1N2C(=O)NCc1cccc2ccccc12 returned DT40 TDP1 CPT inconclusive, IL-1B inflam inh -23, ELG1 repair inh inconclusive, DT40 TDP1 no CPT inconclusive, HT1080 IDH1KD tx -4% and HT1080NT lethal -5%.
COC1C(O)C(C)OC(OC2C(Oc3cccc4c(O)c5c(=O)oc6ccc(C)c7c(=O)oc(c34)c5c67)OC(C)C(O)C2O)C1O (configuration not stated) was read as DT40 TDP1 CPT 0.82µM*, IL-1B inflam inh -100*, DT40 TDP1 no CPT 0.82µM*, HT1080 IDH1KD tx inconclusive and HT1080NT lethal inconclusive.
